# Results published in the supplement of paper PMC6555819.
# Legend:
# Assay in all cases: PBM binding z-score (relative to random genomic background probes); higher = stronger binding; sequences stand for … in GC…GCGATTGACAGCGTAGAATGAAGG
# [1] = test system: FXR:RXRa (NR concentration 270 nM, RXRa partner concentration 90 nM)
# Method in brief: (§1)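 Binding z-scores were set against random background probes. The data came from custom Agilent 4×180K protein-binding microarrays carrying double-stranded probes with 34-nt variable regions, incubated 1 h with ligand-free nuclear receptor dimers. Partner-specific antibodies detected binding, and scanned fluorescence was regression-normalized.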
# [2] = test system: LXRa:RXRa (NR concentration 270 nM, RXRa partner concentration 90 nM)
# Method in brief: as §1
# [3] = test system: LXRa homodimer (NR concentration 270 nM)
# Method in brief: as §1
# [4] = test system: LXRb:RXRa (NR concentration 270 nM, RXRa partner concentration 90 nM)
# Method in brief: as §1
# [5] = test system: LXRb homodimer (NR concentration 270 nM)
# Method in brief: as §1
# [6] = test system: PPARa:RXRa (NR concentration 270 nM, RXRa partner concentration 90 nM)
# Method in brief: as §1
# [7] = test system: PPARg:RXRa (NR concentration 180 nM, RXRa partner concentration 90 nM)
# Method in brief: as §1
# [8] = test system: PPARg:RXRa 270nM:90nM, anti-RXR (NR concentration 270 nM, RXRa partner concentration 90 nM)
# Method in brief: as §1
# [9] = test system: PPARg:RXRa 30nM:10nM, anti-RXR (NR concentration 30 nM, RXRa partner concentration 10 nM)
# Method in brief: as §1
# [10] = test system: PPARg:RXRa 90nM:30nM, anti-RXR (NR concentration 90 nM, RXRa partner concentration 30 nM)
# Method in brief: as §1
# [11] = test system: PPARg:RXRa DBDmut IVT, anti-RXR (DBD mutation: RXRa K156A/R161A, NR concentration 270 nM, RXRa partner concentration 90 nM)
# Method in brief: as §1
# [12] = test system: PPARg:RXRa IVT, anti-PPARg (NR concentration 270 nM, RXRa partner concentration 90 nM)
# Method in brief: as §1
# [13] = test system: PPARg DBDmut:RXRa IVT, anti-PPARg (DBD mutation: PPARg1 K132A/R137A, NR concentration 270 nM, RXRa partner concentration 90 nM)
# Method in brief: as §1
# [14] = test system: PPARg DBDmut IVT, anti-PPARg (DBD mutation: PPARg1 K132A/R137A, NR concentration 270 nM)
# Method in brief: as §1
# [15] = test system: PPARg homodimer (NR concentration 180 nM)
# Method in brief: as §1
# [16] = test system: PXR:RXRa (NR concentration 270 nM, RXRa partner concentration 90 nM)
# Method in brief: as §1
# [17] = test system: PXR homodimer (NR concentration 270 nM)
# Method in brief: as §1
# [18] = test system: RARa:RXR (NR concentration 270 nM, RXRa partner concentration 90 nM)
# Method in brief: as §1
# [19] = test system: RARa homodimer (NR concentration 270 nM)
# Method in brief: as §1
# [20] = test system: RARb:RXRa (NR concentration 270 nM, RXRa partner concentration 90 nM)
# Method in brief: as §1
Sequence,PBM binding z-score [1],PBM binding z-score [2],PBM binding z-score [3],PBM binding z-score [4],PBM binding z-score [5],PBM binding z-score [6],PBM binding z-score [7],PBM binding z-score [8],PBM binding z-score [9],PBM binding z-score [10],PBM binding z-score [11],PBM binding z-score [12],PBM binding z-score [13],PBM binding z-score [14],PBM binding z-score [15],PBM binding z-score [16],PBM binding z-score [17],PBM binding z-score [18],PBM binding z-score [19],PBM binding z-score [20]
CCTAGTTGGTCAAGGTCACACATGCTATAGGTAC,3.87,3.69,2.25,3.88,0.901,4.01,3.24,3.69,1.38,2.96,2.61,3.82,1.11,1.14,3.65,4.24,2.57,4.11,2.64,4.14
GCTGCTAGGTCAACTGATGGTCAGCTAAAGCTCG,4.31,3.05,0.34,2.04,-0.115,3.63,2.88,3.35,0.939,2.08,4.92,4.19,-0.0375,-1.12,1.55,1.66,-0.596,3,0.346,4.26
TCTCGGATGACACGAAAGGTCAGAGCTCGACATC,2.84,3.68,2.02,3.4,0.368,3.8,1.38,2.75,2.83,2.72,1.88,1.33,0.619,1.03,3.4,3.7,0.17,4.37,1.07,3.68
ACTAGTTGCTCAGCTGAGGTCACACACAATTCGG,2.75,2.94,1.75,3.4,0.214,3.4,1.17,1.69,0.448,1.24,0.944,1.76,0.496,1.18,1.91,4.3,1.44,4.26,0.561,
GCATATAGGTAATTCAAGGTGAAAGTCCGATTGT,0.457,4.97,0.799,2.13,-0.412,1.9,0.967,1.51,0.0519,0.865,3.96,3.53,0.595,0.845,0.811,0.919,0.171,2.33,0.378,0.678
CGTCCAAGGTCACAGGAGGTCAGTGAAGACAGAT,7.67,7.39,4.32,5.97,0.764,6,6.76,6.69,3.37,5.61,4.02,5.26,0.184,-0.411,4.98,6.88,3.92,6.48,2.32,
CAAACTAGGTCACGAAAGGTCAAAGCCGAATGAC,7.72,8.31,8.03,7.21,2.38,6.89,10.6,8.43,7.38,8.99,8.59,8.71,2.62,1.68,7.54,6.89,3.03,7.57,4.36,5.74
ATCGAATGGTCGAGGTGAGTATAGAGAAAGGGAA,0.114,-0.0823,-0.329,-0.326,-0.256,0.069,0.444,-0.0117,0.061,0.091,-0.483,0.658,1.03,0.73,0.372,-0.283,0.0857,0.0342,0.112,0.541
CCTAGTTGGTCAGGAGGTCACAAACCGGATATGA,3.32,2.85,1.66,3.16,0.659,3.98,3.09,3.7,1.19,2.73,1.35,3.19,0.681,-0.00546,3.21,3.77,1.38,4.45,2.04,3.37
CGTCCAAGGTCATAGGAGGTCATTGAAGACAGAT,7.83,7.82,7.86,6.99,1.61,5.94,5.65,5.98,2.75,4.71,3.6,4.68,0.258,0.325,4.58,7.17,10,6.52,2.32,5.47
CAAACCAGGTCACGAAAGGTCAAAGTCGAATGAC,7.94,8.2,8.63,7.45,3.02,6.66,9.2,7.84,5.15,7.6,6.74,7.37,0.599,1.79,6.46,7.33,5.57,8.04,4.58,5.74
CGAACTAGGTCATCGAGGACAGTGAATACATTGA,4.22,2.59,0.3,1.9,-0.0709,4.86,7.79,6.42,4.26,6.2,8.15,8.47,2.12,2.09,1.73,2.62,2.57,2.26,0.951,4
CGTCAAAGTTCAAGTTAACGTAACAGAAAGCAGC,7.26,6.56,4.75,4.33,2.63,5.3,5.08,5.71,2.68,4.8,0.502,2.16,0.474,0.736,3.88,4.92,4.14,3.96,2.01,
GATACACGGTCAAGGCCAGAGTACGCGTATTGAT,0.0472,0.275,-0.18,-0.406,-0.667,-0.0579,0.695,-0.00524,-0.0944,-0.0776,0.208,0.594,-0.0876,-0.79,-0.507,0.00631,-0.314,-0.159,-0.63,2.67
AGTCAAATTTCATCTAGGTAACGTAAGATATGCT,-0.224,-0.221,0.168,0.0477,0.362,0.347,1.02,0.0693,0.291,0.178,0.205,2.04,1.11,1.49,0.098,-0.111,-0.176,0.369,0.837,
TAGCCTAGGTCAAGCGGGCCAGTATAGTGTCGGC,4.12,3.15,0.0899,1.78,-0.385,3.62,2.12,2.59,0.103,1.32,2.36,2.99,-0.422,-0.858,0.96,1.38,-0.618,2.42,-0.521,4.04
GCTGCTAGGTCAACTGAGGGTCAGCTAAAGCTCG,5.12,4.47,1.48,3.45,0.289,4.35,3.55,4.15,0.901,2.72,4.93,4.17,-0.389,-0.635,4.56,4.5,-0.492,5.93,0.262,4.83
GATACAGAGTCAGCTAGAGGCCAGAGTATGGAAA,-0.527,-0.699,-0.703,-0.919,-1.16,-0.619,0.312,-0.242,-0.296,-0.352,-0.664,-0.657,-0.407,-0.534,-0.64,-0.537,-0.489,-0.487,-0.438,
TAGCCTAGGTCATGCGGGCCAGCATAGTGTCGGC,3.77,3,0.115,1.37,-0.19,3.4,2.11,2.55,0.274,1.49,1.81,2.94,0.0937,-0.357,1.08,1.52,-0.642,2.1,-0.53,3.59
CGTCAAAGTTCAAGCTAACGTAACAGAAAGCAGC,7.1,6.1,3.7,3.81,1.32,4.93,4.58,5.18,2.29,4.32,0.497,1.77,1.34,1.15,3.13,4.47,2.52,3.3,2.21,5.24
ACTAGGTGGTCAGCTGAGGTCACACACAATTCGG,3.12,3.37,2.31,3.52,-0.173,3.87,2.43,2.63,0.956,2.14,1.21,3.02,0.296,0.306,1.93,5.62,1.01,4.73,0.58,3.78
ATCGTAAGGTCGTGAGGTGAGTATACAGAAAGGC,3.26,2.69,-0.00472,2.14,0.775,3.87,1.99,2.39,0.777,1.55,0.0684,1.65,1.19,1.05,1.4,2.22,0.545,3.29,0.99,3.11
TGGCCTAGGTCATGCGGGCCAGTATAGTGTCGGC,3.58,2.57,-0.464,1.2,-1.55,3.28,1.7,2.2,0.139,0.89,1.03,2.44,-0.76,-1.48,0.35,1.12,-0.591,2.07,-0.739,3.53
TAGCCTAGGTCAGATCGGGCGAGTATACGCTATA,1.73,1.03,-0.449,0.569,-0.387,1.58,0.654,1.08,-0.174,0.958,0.488,1.31,-0.335,-0.507,0.138,0.314,-0.678,0.971,-1.26,
GCTAGTTTGTCAGTAAAAGGTCACACACCGGTCG,3.28,4.33,4.39,4.2,1.2,4.42,3.19,5.47,3.23,5.43,0.319,2.75,0.759,0.562,4.4,4.95,1.22,5.77,2.54,4.12
TGAATGAGGTCAAAGATCAGGGAACGTGGCGTCG,7.57,6.26,1.74,4.88,2.72,6.45,9.41,8.31,7.23,9.22,5.48,6.25,2.11,0.903,2.17,5.41,1.74,6.5,1.38,4.99
ACTAGCAGGCCAAGGGTGACTCAAGATTAGTCCG,-0.498,-0.205,-0.435,-0.119,-1,2.13,4.45,5.29,3.6,5.35,0.931,1.84,-0.0543,-0.633,-0.412,-0.0749,-0.354,0.264,-0.894,0.8
TTACCAAGGTGACCTGAGGTCGTTGATCCAACTC,3.01,5.21,3.22,3.72,-0.159,3.47,1.7,2.13,0.705,1.34,1.69,2.92,0.109,-0.145,1.47,5.57,1.38,3.89,-0.101,2.5
TAGCCTAGGTCATTCAGGGGGCAGTATAGAAAGC,5.76,4.78,2.16,5.66,11,4.6,3.97,4.6,1.89,3.53,2.78,4.86,5.63,7.07,4.21,4.22,1.22,5.41,0.982,4.45
GATACAGGGTCAACTAGAGGCCAGAGTATGGAAA,7.52,5.21,0.703,4.77,0.877,6.2,6.7,5.69,2.72,4.61,2.63,3.97,1.7,0.682,3.88,4.77,0.995,6.02,0.807,4.8
